# Laboratory results published in the supplement of paper PMC12282887.
# ± gives the standard deviation of the averaged measurements.
# What was measured:
# Experiment in all cases: promoter activity interaction Z-score (Lux/OD deviation from empty-vector control); higher = stronger promoter induction by the compound
# [1] = system: E. coli BW25113 acrABp lux reporter
# How it was run: (§1)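 Reporter strains of E. coli BW25113 grew at 37°C in 40 µl LB Lennox in 384-well plates. Readings of OD600 and luminescence were taken every 30 min over 12 h, integrated over 0–8 h (wild type) or 1–9 h (deletion strains), and wells below 10% of the median growth value were excluded. Scores are Z-transformed residuals of growth-normalised luminescence from a fit against a control.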
# [2] = system: E. coli BW25113 micFp lux reporter
# How it was run: as §1
# [3] = system: E. coli BW25113 ompFp lux reporter
# How it was run: as §1
# [4] = system: E. coli BW25113 robp lux reporter
# How it was run: as §1
# [5] = system: E. coli BW25113 soxSp lux reporter
# How it was run: as §1
# [6] = system: E. coli BW25113 tolCp lux reporter
# How it was run: as §1
# [7] = 21.6 µg/ml, genetic background: wild type
# [8] = 21.6 µg/ml, genetic background: ΔmarA
# [9] = 21.6 µg/ml, genetic background: Δrob
# [10] = 21.6 µg/ml, genetic background: ΔsoxS
# [11] = 43.2 µg/ml, genetic background: wild type
# [12] = 43.2 µg/ml, genetic background: ΔmarA
# [13] = 43.2 µg/ml, genetic background: Δrob
# [14] = 43.2 µg/ml, genetic background: ΔsoxS
# [15] = 86.4 µg/ml, genetic background: wild type
# [16] = 86.4 µg/ml, genetic background: ΔmarA
# [17] = 86.4 µg/ml, genetic background: Δrob
# [18] = 86.4 µg/ml, genetic background: ΔsoxS
# [19] = 172.7 µg/ml, genetic background: wild type
# [20] = 172.7 µg/ml, genetic background: ΔmarA
# [21] = 172.7 µg/ml, genetic background: Δrob
# [22] = 172.7 µg/ml, genetic background: ΔsoxS
smiles,measurement,setting,value
COc1ccc2[nH]c([S+]([O-])Cc3ncc(C)c(OC)c3C)nc2c1 (stereo unspecified) [Omeprazole],promoter activity interaction Z-score,[1]; [7],-0.337 ± 0.014
same,promoter activity interaction Z-score,[1]; [8],0.346 ± 0.48
same,promoter activity interaction Z-score,[1]; [9],-0.0504 ± 0.066
same,promoter activity interaction Z-score,[1]; [10],-0.13 ± 0.54
same,promoter activity interaction Z-score,[1]; [11],-0.353 ± 0.082
same,promoter activity interaction Z-score,[1]; [12],-0.358 ± 0.072
same,promoter activity interaction Z-score,[1]; [13],-0.105 ± 0.12
same,promoter activity interaction Z-score,[1]; [14],-0.0181 ± 0.095
same,promoter activity interaction Z-score,[1]; [15],-0.362 ± 0.37
same,promoter activity interaction Z-score,[1]; [16],-0.395 ± 0.11
same,promoter activity interaction Z-score,[1]; [17],-0.192 ± 0.19
same,promoter activity interaction Z-score,[1]; [18],-0.303 ± 0.19
same,promoter activity interaction Z-score,[1]; [19],-0.479 ± 0.43
same,promoter activity interaction Z-score,[1]; [20],-0.193 ± 0.65
same,promoter activity interaction Z-score,[1]; [21],-0.199 ± 0.17
same,promoter activity interaction Z-score,[1]; [22],-0.532 ± 0.35
same,promoter activity interaction Z-score,[2]; [7],-0.467 ± 0.1
same,promoter activity interaction Z-score,[2]; [8],-0.0778 ± 0.095
same,promoter activity interaction Z-score,[2]; [9],-0.00843 ± 0.2
same,promoter activity interaction Z-score,[2]; [10],-0.201 ± 0.026
same,promoter activity interaction Z-score,[2]; [11],-0.228 ± 0.15
same,promoter activity interaction Z-score,[2]; [12],-0.00184 ± 0.029
same,promoter activity interaction Z-score,[2]; [13],0.0425 ± 0.23
same,promoter activity interaction Z-score,[2]; [14],-0.0104 ± 0.033
same,promoter activity interaction Z-score,[2]; [15],-0.311 ± 0.11
same,promoter activity interaction Z-score,[2]; [16],0.141 ± 0.0042
same,promoter activity interaction Z-score,[2]; [17],0.11 ± 0.088
same,promoter activity interaction Z-score,[2]; [18],0.0651 ± 0.15
same,promoter activity interaction Z-score,[2]; [19],-0.637 ± 0.076
same,promoter activity interaction Z-score,[2]; [20],0.0179 ± 0.059
same,promoter activity interaction Z-score,[2]; [21],-0.0934 ± 0.045
same,promoter activity interaction Z-score,[2]; [22],-0.467 ± 0.12
same,promoter activity interaction Z-score,[3]; [7],-0.482 ± 0.29
same,promoter activity interaction Z-score,[3]; [8],-0.539 ± 0.12
same,promoter activity interaction Z-score,[3]; [9],-0.476 ± 0.1
same,promoter activity interaction Z-score,[3]; [10],-0.299 ± 0.19
same,promoter activity interaction Z-score,[3]; [11],-0.42 ± 0.17
same,promoter activity interaction Z-score,[3]; [12],-0.516 ± 0.55
same,promoter activity interaction Z-score,[3]; [13],-0.244 ± 0.2
same,promoter activity interaction Z-score,[3]; [14],-0.555 ± 0.25
same,promoter activity interaction Z-score,[3]; [15],-1.02 ± 0.014
same,promoter activity interaction Z-score,[3]; [16],-0.56 ± 0.35
same,promoter activity interaction Z-score,[3]; [17],-0.352 ± 0.17
same,promoter activity interaction Z-score,[3]; [18],-0.773 ± 0.19
same,promoter activity interaction Z-score,[3]; [19],-0.996 ± 0.11
same,promoter activity interaction Z-score,[3]; [20],-0.786 ± 0.12
same,promoter activity interaction Z-score,[3]; [21],-1.14 ± 0.44
same,promoter activity interaction Z-score,[3]; [22],-1.41 ± 0.14
same,promoter activity interaction Z-score,[4]; [7],-0.44 ± 0.32
same,promoter activity interaction Z-score,[4]; [8],-0.171 ± 0.43
same,promoter activity interaction Z-score,[4]; [9],-0.295 ± 0.01
same,promoter activity interaction Z-score,[4]; [10],0.394 ± 0.34
same,promoter activity interaction Z-score,[4]; [11],0.141 ± 0.33
same,promoter activity interaction Z-score,[4]; [12],0.325 ± 0.23
same,promoter activity interaction Z-score,[4]; [13],-0.173 ± 0.37
same,promoter activity interaction Z-score,[4]; [14],0.145 ± 0.46
same,promoter activity interaction Z-score,[4]; [15],-0.722 ± 0.046
same,promoter activity interaction Z-score,[4]; [16],0.298 ± 0.23
same,promoter activity interaction Z-score,[4]; [17],-0.445 ± 0.32
same,promoter activity interaction Z-score,[4]; [18],-0.519 ± 0.64
same,promoter activity interaction Z-score,[4]; [19],-0.656 ± 0.28
same,promoter activity interaction Z-score,[4]; [20],-0.167 ± 0.31
same,promoter activity interaction Z-score,[4]; [21],-0.507 ± 0.035
same,promoter activity interaction Z-score,[4]; [22],-0.379 ± 0.46
same,promoter activity interaction Z-score,[5]; [7],-0.231 ± 0.11
same,promoter activity interaction Z-score,[5]; [8],-0.202 ± 0.05
same,promoter activity interaction Z-score,[5]; [9],-0.257 ± 0.062
same,promoter activity interaction Z-score,[5]; [10],-0.178 ± 0.32
same,promoter activity interaction Z-score,[5]; [11],-0.256 ± 0.0098
same,promoter activity interaction Z-score,[5]; [12],-0.206 ± 0.022
same,promoter activity interaction Z-score,[5]; [13],-0.175 ± 0.12
same,promoter activity interaction Z-score,[5]; [14],-0.281 ± 0.054
same,promoter activity interaction Z-score,[5]; [15],-0.301 ± 0.081
same,promoter activity interaction Z-score,[5]; [16],-0.305 ± 0.1
same,promoter activity interaction Z-score,[5]; [17],-0.0539 ± 0.1
same,promoter activity interaction Z-score,[5]; [18],-0.344 ± 0.12
same,promoter activity interaction Z-score,[5]; [19],-0.333 ± 0.024
same,promoter activity interaction Z-score,[5]; [20],-0.374 ± 0.013
same,promoter activity interaction Z-score,[5]; [21],-0.226 ± 0.14
same,promoter activity interaction Z-score,[5]; [22],-0.806 ± 0.14
same,promoter activity interaction Z-score,[6]; [7],-0.0562 ± 0.63
same,promoter activity interaction Z-score,[6]; [8],-0.81 ± 0.13
same,promoter activity interaction Z-score,[6]; [9],-0.978 ± 0.82
same,promoter activity interaction Z-score,[6]; [10],-0.661 ± 0.85
same,promoter activity interaction Z-score,[6]; [11],0.122 ± 0.9
same,promoter activity interaction Z-score,[6]; [12],-0.409 ± 0.93
same,promoter activity interaction Z-score,[6]; [13],-0.642 ± 0.94
same,promoter activity interaction Z-score,[6]; [14],0.332 ± 0.16
same,promoter activity interaction Z-score,[6]; [15],-0.33 ± 0.54
same,promoter activity interaction Z-score,[6]; [16],0.11 ± 0.23
same,promoter activity interaction Z-score,[6]; [17],0.71 ± 0.025
same,promoter activity interaction Z-score,[6]; [18],0.0744 ± 0.91
same,promoter activity interaction Z-score,[6]; [19],0.169 ± 0.58
same,promoter activity interaction Z-score,[6]; [20],-0.0827 ± 1.5
same,promoter activity interaction Z-score,[6]; [21],0.0999 ± 0.066
same,promoter activity interaction Z-score,[6]; [22],-0.969 ± 0.63
